Test results published in PubChem BioAssay (NCATS).
Records with an inconclusive call do not appear. Activity calls are given as the source filed them. Unless noted, calls follow the shape of the dose curve; as a rule, active = well fitted curve in the direction sought with a large enough effect; inconclusive = small, poorly fitted or top-dose-only effect, or another doubt; inactive = no such curve, though single readings can be large; an effect the other way counts as inactive or inconclusive.

Experiments:
[1] = High Content Imaging Cell-Based qHTS for Inhibitors of the mTORC1 Signaling Pathway in MEF Cells (AID 2667); settings: series mostly up to 38.3 µM;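 also: Tsc2-/- p53-/- MEFs stably re-expressing wild-type Tsc2 exposed 24 h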
Outline: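 Tsc2-/-, p53-/- MEFs stably re-expressing WT Tsc2, grown in DMEM + 10% FBS, were treated with compounds for 24 hrs at 37 degree Celsius, fixed, and stained with Alexa-488 phospho-rpS6 Ser235/236 antibody plus Hoechst; results given as % positive cells.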

[2] = Cytometry Cell-Based qHTS for Inhibitors of the mTORC1 Signaling Pathway in MEF cells (AID 2668); settings: mTORC1 pathway readout; series mostly up to 38.3 µM;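 also: Tsc2-/- p53-/- mouse embryonic fibroblasts stably re-expressing wild-type Tsc2; percent cells positive for phospho-rpS6 Ser235/236 relative to propidium iodide stain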
Outline: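 Pathway inhibition in WT Tsc2-rescued Tsc2-/-, p53-/- MEFs is measured as the Alexa-488 phospho-rpS6 to propidium iodide intensity ratio after 24 hrs of compound at 37 degree Celsius. PI-stained cell number gives viability.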

[3] = target: Ubiquitin carboxyl-terminal hydrolase 2 (Homo sapiens) (UniProt O75604); assay: qHTS Validation Assay for Inhibitors of Ubiquitin-specific Protease USP2a Using CHOP2 as the Reporter (AID 463106); settings: USP2a cleavage of CHOP2 reporter, enzymatic; series mostly up to 38.3 µM
Sequence of Ubiquitin carboxyl-terminal hydrolase 2 (Homo sapiens) (O75604 whole entry, looked up): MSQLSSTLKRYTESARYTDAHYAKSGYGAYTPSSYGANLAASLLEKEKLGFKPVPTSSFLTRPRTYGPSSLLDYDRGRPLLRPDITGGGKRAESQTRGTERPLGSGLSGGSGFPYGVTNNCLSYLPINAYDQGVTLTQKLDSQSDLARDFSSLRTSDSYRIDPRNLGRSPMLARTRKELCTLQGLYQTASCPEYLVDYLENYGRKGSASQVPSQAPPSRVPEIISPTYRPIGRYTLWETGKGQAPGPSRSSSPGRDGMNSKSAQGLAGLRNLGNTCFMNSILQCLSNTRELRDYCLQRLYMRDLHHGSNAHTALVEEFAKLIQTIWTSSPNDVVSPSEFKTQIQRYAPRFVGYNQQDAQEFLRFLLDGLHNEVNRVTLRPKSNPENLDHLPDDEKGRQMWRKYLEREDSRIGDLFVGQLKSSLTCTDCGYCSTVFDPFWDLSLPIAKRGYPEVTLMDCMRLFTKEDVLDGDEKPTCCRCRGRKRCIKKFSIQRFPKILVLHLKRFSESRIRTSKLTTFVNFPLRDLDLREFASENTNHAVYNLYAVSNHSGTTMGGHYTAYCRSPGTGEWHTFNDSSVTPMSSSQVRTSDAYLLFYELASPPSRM
Outline: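 Readout was coupled fluorescence (Ex 485/Em 531 nm), read 60 min after adding 25 nM final Ub-CHOP2 and 25 nM reporter substrate. Beforehand, 10 nM final USP2 core had 30 min at RT with compound in pH 8.0 buffer. Curves were fitted after normalization to NEM and flagged for artifacts using time-zero reads.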

[4] = target: DNA polymerase III PolC-type (Bacillus subtilis (strain 168)) (UniProt P13267); assay: qHTS Validation Assay for the Inhibitors of DNA Replication in Gram-Positive Bacteria (AID 485295); settings: Gram-positive bacterial DNA replication assay; series mostly up to 57.1 µM;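 also: reconstituted holoenzyme with PolC plus beta clamp SSB and primase; PicoGreen fluorescence of double-stranded DNA made on primed circular M13 template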
Outline: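 Primed replication of single-stranded M13Gori by a four-protein B. subtilis holoenzyme is measured at room temperature. Double-stranded product is quantified by PicoGreen fluorescence after an EDTA stop; inhibition is scaled between DMSO and EDTA controls.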

[5] = target: Tumor susceptibility gene 101 protein (Homo sapiens) (UniProt Q99816); assay: qHTS Validation Assay for Iinhibitors of HIV-1 Budding by Blocking the Interaction of PTAP/TSG101 (AID 485342; calls by dose curve); settings: TSG101-PTAP binding, fluorescence polarization, 4-point titration; series mostly up to 115 µM
Sequence of Tumor susceptibility gene 101 protein (Homo sapiens) (Q99816 whole entry, looked up, the tested form may be a part): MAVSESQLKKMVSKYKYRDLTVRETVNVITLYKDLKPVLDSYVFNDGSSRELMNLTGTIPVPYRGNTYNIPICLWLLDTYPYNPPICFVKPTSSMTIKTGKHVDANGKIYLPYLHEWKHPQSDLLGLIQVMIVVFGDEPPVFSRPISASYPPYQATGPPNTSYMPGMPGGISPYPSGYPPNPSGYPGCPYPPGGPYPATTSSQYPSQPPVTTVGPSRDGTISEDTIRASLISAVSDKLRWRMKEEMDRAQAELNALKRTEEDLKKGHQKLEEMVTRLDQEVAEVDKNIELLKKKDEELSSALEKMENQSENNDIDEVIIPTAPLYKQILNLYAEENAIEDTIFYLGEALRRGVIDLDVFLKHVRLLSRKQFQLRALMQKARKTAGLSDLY
Outline: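 Fluorescence anisotropy measured PTAP-Tsg101 interaction. Final concentrations were 10 uM protein domain and 50 nM labeled peptide, equilibrated 20 min at room temperature.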

[6] = qHTS Validation Assay to Find Inhibitors of Chronic Active B-Cell Receptor Signaling (AID 485345; active = well fitted curve in the direction sought with a large enough effect in the main read-out, with a control signal flat, not every such curve was filed as active); settings: ABC-DLBCL cells, chronic BCR signaling reporter, CBG luciferase; series mostly up to 46.1 µM
Outline: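 Read-out: ratio of filter-corrected green (IkappaBalpha fusion) to red (native) luciferase signal in doxycycline-induced TMD8 cells after 4 h at 37C. Titration spanned 46 uM–3 nM; Data were normalised to basal cells and 10 uM MG-132 wells.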

[7] = target: Beta-2 adrenergic receptor (Homo sapiens) (UniProt P07550); assay: qHTS validation assay of beta-arrestin-biased ligands of beta2-adrenergic receptor (AID 485366); settings: cell-based beta-arrestin recruitment to ADRB2, qHTS; series mostly up to 46.1 µM
Sequence of Beta-2 adrenergic receptor (Homo sapiens) (P07550 whole entry, looked up): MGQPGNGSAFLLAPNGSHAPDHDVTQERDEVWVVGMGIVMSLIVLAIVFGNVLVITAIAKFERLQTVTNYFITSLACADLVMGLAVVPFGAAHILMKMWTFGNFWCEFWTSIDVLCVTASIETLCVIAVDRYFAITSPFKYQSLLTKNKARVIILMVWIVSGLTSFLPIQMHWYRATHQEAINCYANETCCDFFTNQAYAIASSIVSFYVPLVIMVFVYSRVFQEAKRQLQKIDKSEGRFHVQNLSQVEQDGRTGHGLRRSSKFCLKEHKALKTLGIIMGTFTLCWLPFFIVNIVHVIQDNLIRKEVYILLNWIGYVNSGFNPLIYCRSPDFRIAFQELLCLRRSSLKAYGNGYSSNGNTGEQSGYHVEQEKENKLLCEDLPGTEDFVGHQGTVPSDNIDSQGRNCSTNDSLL
Outline: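 qHTS, Tango cells, 1500 cells/well, DMEM + 1% FBS. Cpd 18 hr at 37 degrees C. Luciferin/ATP/CoA detection mix, 15 min RT, luminescence read. %Activity from corrected signal; CRC fit, curve class.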

[8] = target: ATP-dependent 6-phosphofructokinase (Trypanosoma brucei brucei) (UniProt O15648); assay: qHTS Validation Assay to Find Inhibitors of T. brucei phosphofructokinase (AID 485368); settings: T. brucei PFK enzyme assay, qHTS 7-point titration; at 57.5 µM (top of the series)
Sequence of ATP-dependent 6-phosphofructokinase (Trypanosoma brucei brucei) (O15648 whole entry, looked up): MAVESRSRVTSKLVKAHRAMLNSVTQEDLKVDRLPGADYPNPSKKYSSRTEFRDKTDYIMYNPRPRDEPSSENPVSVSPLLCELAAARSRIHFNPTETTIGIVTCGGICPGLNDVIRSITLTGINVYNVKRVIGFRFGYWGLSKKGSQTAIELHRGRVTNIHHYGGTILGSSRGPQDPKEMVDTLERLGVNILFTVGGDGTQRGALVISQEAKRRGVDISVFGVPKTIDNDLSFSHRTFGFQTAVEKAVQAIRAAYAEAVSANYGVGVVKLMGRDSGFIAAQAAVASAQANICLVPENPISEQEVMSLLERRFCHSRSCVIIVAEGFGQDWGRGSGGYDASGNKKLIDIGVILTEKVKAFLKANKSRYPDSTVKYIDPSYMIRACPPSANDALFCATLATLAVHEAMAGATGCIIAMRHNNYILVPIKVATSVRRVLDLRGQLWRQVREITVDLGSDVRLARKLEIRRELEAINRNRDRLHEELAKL
Outline: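 Luminescent ADP detection measures PFK turnover of fructose-6-phosphate (0.5 mM) with ATP (0.1 mM) at pH 8.0. Reaction runs 45 min at room temperature with 1.25 nM enzyme; inhibitors tested as titrations up to 57 uM.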

[9] = target: Thioredoxin reductase 1, cytoplasmic (Rattus norvegicus) (UniProt O89049); assay: qHTS Assay for Substrates of Mammalian Selenoprotein Thioredoxin Reductase 1 (TrxR1) (AID 488772); settings: purified TrxR1, NADPH consumption substrate assay; series mostly up to 57.1 µM;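 also: a drop in NADPH fluorescence below the no-compound background marks a TrxR1 substrate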
Sequence of Thioredoxin reductase 1, cytoplasmic (Rattus norvegicus) (O89049 whole entry, looked up): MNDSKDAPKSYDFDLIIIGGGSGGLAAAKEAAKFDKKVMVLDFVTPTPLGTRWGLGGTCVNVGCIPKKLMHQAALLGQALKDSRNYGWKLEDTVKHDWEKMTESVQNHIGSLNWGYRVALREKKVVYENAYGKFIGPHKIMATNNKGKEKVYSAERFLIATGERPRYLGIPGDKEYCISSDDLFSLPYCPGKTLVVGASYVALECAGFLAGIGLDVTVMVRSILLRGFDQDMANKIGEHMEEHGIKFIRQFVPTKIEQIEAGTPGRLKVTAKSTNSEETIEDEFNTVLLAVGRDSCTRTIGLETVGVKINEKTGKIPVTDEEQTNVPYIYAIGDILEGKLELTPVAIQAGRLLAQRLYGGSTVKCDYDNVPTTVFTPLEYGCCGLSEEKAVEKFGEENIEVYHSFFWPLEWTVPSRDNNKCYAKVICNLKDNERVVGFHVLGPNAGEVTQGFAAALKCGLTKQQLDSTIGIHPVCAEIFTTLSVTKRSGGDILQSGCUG
Outline: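 In this dual-purpose format, potential substrates are identified from the first fluorescence read after selenite addition, not from the 8-minute delta. Rat enzyme is preincubated with NADPH and then with compound at ~22 deg C.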

[10] = target: Thioredoxin reductase 1, cytoplasmic (Rattus norvegicus) (UniProt O89049); assay: qHTS Assay for Inhibitors of Mammalian Selenoprotein Thioredoxin Reductase 1 (TrxR1) (AID 488773); settings: purified TrxR1 enzyme activity; series mostly up to 57.1 µM;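 also: drop in NADPH fluorescence over an 8 min run after selenite addition; nearly all actives have a fitted effect of over 40% in size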
Outline: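 Inhibition is scored from the loss of NADPH fluorescence between first and last reads of an 8-min kinetic run. Selenite (400 uM) was the substrate, added after 15 min compound preincubation at room temperature.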

[11] = target: Flap endonuclease 1 (Homo sapiens) (UniProt P39748); assay: qHTS Validation Assay for the Inhibitors of Human Flap endonuclease 1 (FEN1) (AID 488816); settings: FEN1 nuclease activity, fluorogenic DNA substrate; series mostly up to 57.1 µM
Sequence of Flap endonuclease 1 (Homo sapiens) (P39748 whole entry, looked up): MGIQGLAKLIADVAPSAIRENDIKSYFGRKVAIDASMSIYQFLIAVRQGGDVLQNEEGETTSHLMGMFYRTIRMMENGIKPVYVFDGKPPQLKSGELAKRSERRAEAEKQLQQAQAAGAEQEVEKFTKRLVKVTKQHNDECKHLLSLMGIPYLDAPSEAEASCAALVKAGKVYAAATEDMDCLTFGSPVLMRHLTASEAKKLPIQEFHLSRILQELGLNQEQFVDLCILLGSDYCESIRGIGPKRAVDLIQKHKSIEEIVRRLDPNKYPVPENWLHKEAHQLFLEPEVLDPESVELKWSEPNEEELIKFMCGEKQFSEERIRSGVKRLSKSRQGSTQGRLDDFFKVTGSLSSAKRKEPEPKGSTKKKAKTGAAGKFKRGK
Outline: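 qHTS format: compounds and 10 nM FEN1 incubated 15 min at room temperature before adding 50 nM substrate. Cleavage followed by reads at 0 and 15 min; normalized data fitted to a four-parameter Hill curve.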

[12] = target: Chromobox protein homolog 1 (Homo sapiens) (UniProt P83916); assay: qHTS Validation Assay for Inhibitors of HP1-beta Chromodomain Interactions with Methylated Histone Tails (AID 488953); settings: HP1-beta chromodomain / methylated histone peptide binding assay; series mostly up to 114 µM;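 also: loss of AlphaScreen luminescence from HP1-beta binding biotinylated H3K9me3 peptide; nearly all actives have a fitted effect of over 50% in size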
Sequence of Chromobox protein homolog 1 (Homo sapiens) (P83916 whole entry, looked up): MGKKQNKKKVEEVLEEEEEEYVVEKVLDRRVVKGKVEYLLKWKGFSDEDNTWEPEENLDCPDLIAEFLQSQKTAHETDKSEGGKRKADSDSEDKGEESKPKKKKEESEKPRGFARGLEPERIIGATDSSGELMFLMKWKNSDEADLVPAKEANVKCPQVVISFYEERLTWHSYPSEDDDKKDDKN
Outline: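 AlphaScreen proximity readout: streptavidin donor and Ni-chelate acceptor beads, 10 ug/mL final, 30 min dark, RT. Complex of 50 nM HP1-beta and 50 nM b-H3(1-18)K9me3 formed 30 min, then compound-treated 30 min; PBS pH 7.4/0.01% Tween-20.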

[13] = target: Methanococcus maripaludis chaperonin (MmCpn) (UniProt Q6LX38); assay: High-Throughput Screening for Modulators of Cytosolic Chaperonin Activity: MmCpn Primary Screen (AID 488978); settings: Purified MmCpn ATPase activity, ADP HTRF detection, 10 min; series mostly up to 76.9 µM;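 also: 50 nM MmCpn enzyme hydrolysing 30 µM ATP at 37 °C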
Sequence of Methanococcus maripaludis chaperonin (MmCpn) (Q6LX38 1-543): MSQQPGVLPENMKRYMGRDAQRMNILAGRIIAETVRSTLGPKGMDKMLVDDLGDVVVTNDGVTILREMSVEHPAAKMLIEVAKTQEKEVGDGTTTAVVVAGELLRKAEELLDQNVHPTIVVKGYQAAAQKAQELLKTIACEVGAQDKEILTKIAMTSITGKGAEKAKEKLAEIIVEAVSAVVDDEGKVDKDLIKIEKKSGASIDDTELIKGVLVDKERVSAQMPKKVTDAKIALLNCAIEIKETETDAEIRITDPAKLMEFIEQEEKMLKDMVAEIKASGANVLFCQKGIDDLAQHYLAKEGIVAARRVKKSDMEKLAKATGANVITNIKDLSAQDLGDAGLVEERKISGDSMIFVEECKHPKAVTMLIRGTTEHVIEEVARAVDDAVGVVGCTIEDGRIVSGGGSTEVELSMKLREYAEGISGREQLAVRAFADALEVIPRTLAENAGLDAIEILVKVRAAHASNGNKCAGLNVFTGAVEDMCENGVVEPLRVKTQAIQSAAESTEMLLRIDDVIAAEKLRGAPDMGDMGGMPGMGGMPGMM
Outline: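 Measures ATPase turnover of the M. maripaludis chaperonin (50 nM final) against 30 uM ATP over 10 min at 37C, with compound added 5 min beforehand at room temperature. ADP is quantified by HTRF immunodetection.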

[14] = target: D(1A) dopamine receptor (Homo sapiens) (UniProt P21728); assay: HTS Assay for Allosteric Agonists of the Human D1 Dopamine Receptor: Primary Screen for Agonists (AID 488981); settings: Inducible HEK293 T-REx D1 cells, calcium-flux fluorescence, 180 s kinetic; series mostly up to 41.8 µM
Sequence of D(1A) dopamine receptor (Homo sapiens) (P21728 whole entry, looked up): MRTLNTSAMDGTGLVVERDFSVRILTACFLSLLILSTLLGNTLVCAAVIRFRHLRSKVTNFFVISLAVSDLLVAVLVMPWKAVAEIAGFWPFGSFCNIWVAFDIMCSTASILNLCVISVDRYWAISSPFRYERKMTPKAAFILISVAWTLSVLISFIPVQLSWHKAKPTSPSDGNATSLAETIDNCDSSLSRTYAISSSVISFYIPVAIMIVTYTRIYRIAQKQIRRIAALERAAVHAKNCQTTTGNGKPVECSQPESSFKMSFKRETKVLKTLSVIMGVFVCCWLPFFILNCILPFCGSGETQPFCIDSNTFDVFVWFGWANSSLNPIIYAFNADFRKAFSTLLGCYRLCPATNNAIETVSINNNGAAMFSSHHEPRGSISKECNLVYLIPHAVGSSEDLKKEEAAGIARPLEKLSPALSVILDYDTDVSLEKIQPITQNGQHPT
Outline: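 Calcium flux in an inducible, force-coupled HEK293 Trex D1 line (overnight at 30 C): agonist mode is the 180 s kinetic read after compound; potentiator mode is the following 180 s read after dopamine at EC20.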

[15] = target: D(1A) dopamine receptor (Homo sapiens) (UniProt P21728); assay: HTS Assay for Allosteric Agonists of the Human D1 Dopamine Receptor: Primary Screen for Antagonists (AID 488983); settings: D1 receptor cell assay, antagonist mode, qHTS titration; series mostly up to 41.8 µM;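 also: calcium flux response to an EC80 dopamine challenge measured with no-wash dye; nearly all actives have a fitted effect of over 65% in size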
Outline: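 Calcium flux readout, no-wash dye, inducible HEK293 T-REx D1 line (force-coupled). Compound added after 10 s baseline, 180 s kinetic read; then dopamine at EC80, further 180 s read.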

[16] = Validation screen for small molecules that induce genotoxicity in human embryonic kidney (HEK293T) cells expressing luciferase-tagged ELG1 (AID 493106); settings: luminescence; series mostly up to 46.1 µM
Outline: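 qHTS format; 2,000 HEK293T ELG1-luc cells/well; 23 nL compound via pin tool; 16 hr, 37 °C/5% CO2; ONE-Glo, 30 min RT; luminescence read.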

[17] = target: ATPase family AAA domain-containing protein 5 (Homo sapiens) (UniProt Q96QE3); assay: Validation screen for small molecules that inhibit ELG1-dependent DNA repair in human embryonic kidney (HEK293T) cells expressing luciferase-tagged ELG1 (AID 493107); settings: HEK293T ELG1-luciferase level, luminescence, 5-fluorouridine co-treatment, 16 h; series mostly up to 46.1 µM;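 also: cells co-treated with the DNA-damaging agent 5-fluorouridine alongside compound; inhibitors lower the ELG1-luciferase luminescence signal; nearly all actives have a fitted effect of over 70% in size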
Outline: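 ELG1-luciferase HEK293T reporter; 5-fluorouridine + compound/DMSO, 16 hr, 37 °C, 5% CO2; ONE-Glo 30 min RT; luminescence read, qHTS format.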

[18] = qHTS for Inhibitors of Cell Surface uPA Generation: Validation Assay (AID 493164); settings: mouse cells, plasminogen activation; series mostly up to 38.3 µM;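 also: RAW 264.7 macrophage cells exposed to compound for 18 h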
Outline: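 Compounds are titrated over seven points (2.45 nM–38.3 uM final) onto pre-plated RAW 264.7 cells and incubated for 18 h. Retained intracellular ATP, measured with ATP-Lite, indicates blocked lethal factor entry.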

[19] = target: Peptidyl-prolyl cis-trans isomerase NIMA-interacting 1 (Homo sapiens) (UniProt Q13526); assay: qHTS Validation Assay to Find Inhibitors of Pin1 (AID 504536; active = well fitted inhibition curve with a large enough effect in the polarisation, with a control signal flat, not every such curve was filed as active; the % refers to the polarisation); settings: Pin1 fluorescence polarization peptide binding assay; series mostly up to 57.5 µM
Sequence of Peptidyl-prolyl cis-trans isomerase NIMA-interacting 1 (Homo sapiens) (Q13526 whole entry, looked up): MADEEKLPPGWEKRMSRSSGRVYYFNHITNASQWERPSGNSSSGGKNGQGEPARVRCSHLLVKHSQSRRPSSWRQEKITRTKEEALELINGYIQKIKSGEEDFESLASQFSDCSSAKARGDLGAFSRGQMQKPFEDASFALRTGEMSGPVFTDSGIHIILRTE
Outline: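 Fluorescence polarization competition: compounds (titration) displace HiFluor-488-labeled Pin1-1b peptide from Pin1 (0.3 uM final) in pH 7.5 HEPES buffer with DTT, 10 min at room temperature; %Activity normalized to no-enzyme wells, curves fitted.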

[20] = target: Phosphoglycerate kinase, glycosomal (Trypanosoma brucei brucei) (UniProt P07378); assay: qHTS Validation Assay to Find Inhibitors of Phosphoglycerate Kinase (AID 504547); settings: enzymatic PGK inhibition, coupled luminescence read-out; series mostly up to 57.5 µM
Sequence of Phosphoglycerate kinase, glycosomal (Trypanosoma brucei brucei) (P07378 whole entry, looked up): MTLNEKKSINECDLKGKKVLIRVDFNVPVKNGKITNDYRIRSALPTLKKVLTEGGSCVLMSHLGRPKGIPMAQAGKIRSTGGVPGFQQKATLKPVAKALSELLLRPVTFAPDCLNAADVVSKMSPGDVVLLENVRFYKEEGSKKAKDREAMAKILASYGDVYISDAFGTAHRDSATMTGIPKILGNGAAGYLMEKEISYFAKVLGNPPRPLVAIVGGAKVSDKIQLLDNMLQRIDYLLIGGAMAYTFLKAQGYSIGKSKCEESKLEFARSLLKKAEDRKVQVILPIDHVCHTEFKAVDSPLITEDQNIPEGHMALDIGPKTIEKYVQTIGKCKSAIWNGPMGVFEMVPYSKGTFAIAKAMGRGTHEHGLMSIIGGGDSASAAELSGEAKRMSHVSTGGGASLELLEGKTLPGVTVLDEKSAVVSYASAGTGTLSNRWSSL
Outline: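 Luminescence end-point (Kinase-Glo Plus, 10 min) after a 60 min room-temperature coupled reaction. GAPDH at 100nM final supplies 1,3-BPG to PGK. Buffer: 100mM TEA pH 7.6, 5mM MgCl2, 0.01% Tween-20. Wells lacking PGK served as controls.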

Measured: Potency

C[C@H]1C2Cc3ccc(O)cc3[C@]1(C)CCN2CC1CC1
inactive: all assays above

CC12CCC3C(CCC4=C(O)C(=O)CCC43C)C1CCC2=O (stereo not given)
inactive: all assays above
